# Screening results from PubChem.
# ULK1 inh: inhibitors of human ULK1 kinase; inhibition, % at 5.96 µM; O75385; AID 1259251; hit rate 1.9% among 30,000; AlphaScreen Atg13 phosphorylation by ULK1, luminescence; in the data active = inhibition above about 43%;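 note: 0% = median of compound wells and 100% = no enzyme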
# ASK1 inh: human ASK1 kinase inhibition, primary screen; AID 1159602; AlphaScreen MKK6 phosphorylation by ASK1, luminescence; Q99683; hit rate 0.99% among 22,000; inhibition, % at 7.44 µM; in the data active = inhibition above about 35%;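 note: 0% = median of compound wells and 100% = no enzyme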
# Active calls of the source: *; · = not tested or not shown. An excerpt weighted towards active compounds, which were near 2.5% of everything screened.
SMILES,ULK1 inh,ASK1 inh
CCSc1nc(NCC(C)C)c2cnn(CCN)c2n1,-20.2,·
C[C@H](N)[C@H](O)c1ccc(O)c(O)c1,71.5*,·
CCCn1nc(C(=O)NCc2cccc(OC)c2)c2ccc(-c3cn[nH]c3)cc21,-7.2,4.2
CCN(CC)C(=O)N[C@H]1C=C2c3cccc4[nH]cc(c34)C[C@H]2N(C)C1,61.9*,·
CC(CO)NC(=O)C1C=C2c3cccc4[nH]cc(c34)C[C@H]2N(C)C1 (stereo partly specified),22.1,·
ClCCN1CCCCC1,4.7,·
CN(C)[C@@H]1C(=O)C(C(N)=O)=C(O)[C@@]2(O)C(=O)C3=C(O)c4c(O)cccc4[C@@](C)(O)[C@H]3C[C@@H]12,24.4,·
CCOC(=O)C[n+]1ccc(-c2cc[n+](CC(=O)OCC)cc2)cc1,-2.1,·
CC(CC(C(N)=O)(c1ccccc1)c1ccccc1)N(C)C (stereo unspecified),2.2,·
CCC(=O)OC(Cc1ccccc1)(c1ccccc1)[C@H](C)CN(C)C (stereo partly specified),94.6*,·
Fc1cnc(Nc2ccc(-n3cnc(N4CCOCC4)n3)cc2)cc1-c1cn[nH]c1 (tested in a mixture with another compound),3.4,5.2
CN(C)[C@@H]1C(=O)C(C(N)=O)=C(O)[C@@]2(O)C(=O)C3=C(O)c4c(O)ccc(Cl)c4[C@@](C)(O)C3C[C@@H]12 (stereo partly specified),49.2*,·
CCC(CO)NC(=O)[C@@H]1C=C2c3cccc4c3c(cn4C)C[C@H]2N(C)C1 (stereo partly specified),16.1,·
C[C@H](N)[C@H](O)c1ccccc1,-10.4,·
CN(C)C1C(=O)C(C(N)=O)=C(O)C2(O)C(=O)C3=C(O)c4c(O)cccc4C(C)(O)C3CC12 (stereo unspecified),71.6*,·
